# HCV inhibitor – qHTS Assay for Inhibitors of Hepatitis C Virus (HCV); Potency, µM (titrated, usually from 41.8 µM), for inactives: at the highest dose activity change, negative = inhibition, most hits filed as inhibitors; actives 3.4% (n = 340,000); AID 651820, 2012; Huh7.5.1 HCVcc-Cre infection, luciferase reporter, 44 h
#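 Cells seeded at 1,000/well and cultured 4 h, then compounds added followed by HCVcc-Cre virus (~0.5 moi). After 44 h further culture, luciferase substrate was added, plates held 15 min at room temperature, and luminescence read for 15 sec.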
# MARV entry inh – qHTS for inhibitors of binding or entry into cells for Marburg Virus. actives 1.8% (n = 300,000). Marburg virus pseudotyped entry inhibition, cell reporter. AID 540276, 2011. Potency, µM (titrated, usually from 37.8 µM), inactives show at the top dose activity change, negative = inhibition, actives largely listed as inhibitors; calls by dose curve; tested in HEK293 cells
# RE007 growth inh – qHTS Assay for Inhibitors of the HIV-1 protein Vpr; S. pombe RE007 Vpr strain, BacTiter-Glo ATP luminescence, 24 h; actives 0.21% (n = 360,000); Potency, µM (titrated, usually from 92.2 µM), inactives show at the highest dose activity change, negative = less growth, actives largely listed as inhibitors; active means well fitted falling curve with a large enough effect; inconclusive means small, poorly fitted or top-dose-only effect; inactive means no such curve, though single readings can be large or run the other way; further: nearly all actives have a fitted effect of over 50% in size
#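 Fission yeast RE007 carrying one integrated HIV-1 vpr copy, seeded at OD 0.01 in PMG+AL medium with 23 nL pinned compound. Grown 24 h at 30 degrees; viability read by BacTiter-Glo luminescence after 5 min.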
# Lassa entry inh – qHTS for Inhibitors of binding or entry into cells for Lassa Virus | Lassa virus pseudotype entry inhibition, cell reporter | Potency, µM (doses to about 37.9 µM), inactives show at the highest dose activity change, negative = inhibition, actives largely listed as inhibitors | actives 1.2% (n = 300,000); calls by dose curve; tested in HEK293 cells; further: nearly all actives have a fitted effect of over 50% in size
# Sm TGR block – qHTS Assay for the Inhibitors of Schistosoma Mansoni Peroxiredoxins; Schistosoma mansoni thioredoxin glutathione reductase (TGR), Q962Y6; purified TGR, DTNB reduction, TNB absorbance 405 nm; Potency, µM (titrated, usually from 114 µM), for the others: at the top dose activity change, negative = inhibition, most hits filed as inhibitors; actives 3% (n = 360,000); AID 485364, 2010; further: nearly all actives have a fitted effect of over 60% in size
#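 Kinetic colorimetric format: TGR-catalysed, NADPH-driven DTNB reduction monitored via TNB absorbance. Enzyme dispensed at 20 nM; compound exposure 15 min at room temperature before reaction start.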
# FMDV antiviral – High Throughput Screening for Foot and Mouth Disease Virus Antivirals | FMDV antiviral cell-based qHTS | Potency, µM (doses to about 57.9 µM), inactives show at the highest dose activity change, negative = inhibition, hits mostly inhibitors | actives 1.2% (n = 410,000) | AID 1159524, 2015; calls by dose curve; tested in HEK293T cells; further: read-out not given here; nearly all actives have a fitted effect of over 45% in size
# An asterisk follows results filed as active; ? = inconclusive; · = not tested or not shown; ! = not active in a repeat; [ ] = another dose, or the depositor's remark. The list is not random: actives were taken first. Their share in the collection is about 7.2%. Unless noted, the call rests on the fitted dose curve; in most records, active means well fitted curve in the direction sought with a large enough effect; inconclusive means small, poorly fitted or top-dose-only effect, or another doubt; inactive means no such curve, though single readings can be large; an effect the other way counts as inactive or inconclusive. On the % scale 0 is the no-effect control and ±100 the full control effect; potency means the concentration at half of the fitted maximal effect.
SMILES,HCV inhibitor,MARV entry inh,RE007 growth inh,Lassa entry inh,Sm TGR block,FMDV antiviral
COc1cccc(NC(=O)Nc2cccc(C(=O)O)c2)c1,14%,?,5%,?,-1%,?
CC(=O)Nc1ccc(-c2cc(NC(C)=O)n(-c3ccccc3)n2)cc1,5%,-15%[46.1 µM],10%,-11%,-5%,-1%
COc1ccc(C2C(C#N)=C(N)N(c3sc4c(c3C#N)CCCC4)C3=C2C(=O)CC(C)(C)C3)cc1OC (configuration not stated),?,?,-6%,?,-23%,0%
O=C(O)/C(=C\c1ccc(-c2ccccc2[N+](=O)[O-])o1)c1ccccc1,1%,·,-14%,·,35µM*,6%
O=C(c1ccccc1)c1sc(N2CCOCC2)nc1-c1ccccc1,-19%,?,0%,?,10%,?
CC1C/C(=C/c2ccccn2)C(=O)/C(=C/c2ccccn2)C1 (configuration not stated),2.2µM*,?,63µM*,4µM*,16µM*,6.3µM*
CC(C)c1ccc(C2=NC(c3ccncc3)=Nc3ccc(F)cc3N2)cc1,·,7%[46.1 µM],·,?,-1%,-30%
CC(C)c1ccc(C(=O)Nc2cccc3cccnc23)cc1,·,32%[46.1 µM],·,10%[46.1 µM],-3%,24%
CCOC(=O)c1cc(-c2ccc(C)cc2)n(CC(=O)Nc2ccc(OC)c(Cl)c2)c1C,·,-19%[46.1 µM],·,·,1%,16%
Cc1ccccc1C(=O)NC(CC(C)C)C(=O)NCC(C)(C)N1CCOCC1 (configuration not stated),27%,-5%,22%,14%,·,-6%
O=C1c2ccccc2NC(c2ccc(-c3cccs3)o2)N1O (configuration not stated),·,·,·,·,32µM*,20%
O=C(NC(=S)Nc1cccc2c(O)cccc12)c1ccco1,-9%,?,-17%,1%[46.1 µM],25µM*,14%
O=C(NCc1ccco1)c1ccccc1NS(=O)(=O)c1ccc(Cl)s1,4%,-20%[46.1 µM],2%,-18%,28µM*,-24%
Cc1cccc(C(=O)Nc2sc(C)c(-c3ccccc3)c2C#N)c1,?,?,1%,?,-2%,-24%
COC(=O)C1=C(C)N(Cc2ccccc2)C(=O)NC1c1cccc(C(F)(F)F)c1 (configuration not stated),·,17%[14.2 µM],·,·,·,·
COc1ccc(-n2ncc3c(N4CCN(Cc5ccccc5)CC4)ncnc32)cc1,?,?,-28%,?,14%,35µM*
Cn1c(=O)[nH]c2nnc(-c3ccc(Cl)c(Cl)c3)nc2c1=O,18%,?,-10%,10µM*,0%,-30%
Cc1cccc(C(=O)N2CCc3cc(CNS(=O)(=O)c4ccc(F)c(Cl)c4)ccc32)c1,·,·,·,22%[46.1 µM],6%,-26%
COc1cc(C2Nc3ccccc3-c3nnc(SCc4ccc(C)cc4)nc3O2)cc(OC)c1O (configuration not stated),·,?,·,-6%[46.1 µM],-29%,22µM*
O=C(NCC1CCN(c2ccc(S(=O)(=O)N3CCOCC3)cc2)CC1)c1ccc(Cl)cc1,?,?,4%,?,0%,40µM*
COc1ccc(C(=O)/C=C/C(=O)N(Cc2ccccc2)C(C(=O)NC2CCCCC2)c2ccncc2)c(O)c1 (configuration not stated),-2%,?,-19%,?,-2%,-12%
COc1cc(CCC(=O)Nc2ccc(C)c(S(=O)(=O)N3CCCCCC3)c2)cc(OC)c1OC,7.9µM*,?,25%,?,-6%,18µM*
CCc1cc(SC#N)cc(CC)c1NC(=O)CCl,?,-18%,6%,?,?,25µM*
Cc1ccc(NC(=S)N2CCCC(c3nc4ccccc4[nH]3)C2)cc1 (configuration not stated),2.5µM*,-24%,-14%,-4%,·,14%
CCC(c1c(C)[nH]oc1=O)c1c(C)[nH]oc1=O,0%,19%,-1%,?,25µM*,0%
SMILES,HCV inhibitor,MARV entry inh,RE007 growth inh,Lassa entry inh,Sm TGR block,FMDV antiviral
COc1ccc(C(=O)NCCCN2CCOCC2)cc1OC,26%,0%,-3%,-1%,-8%,-6%
O=C(CCc1nc(-c2ccccc2)no1)NCc1ccco1,-4%,6%,4%,2%,45µM*,2%
Cc1ccc(-n2cc(CN3CCC(CO)(Cc4cccc(C(F)(F)F)c4)CC3)cn2)cc1,11µM*,?,-1%,?,1%,?
COc1ccc2c(c1)cc1n2CCN2CCCN=C12,-12%,-7%,-14%,?,4%,-19%
COc1cccc2c1CCC1CC(=O)CC[C@@]21C (some centres not stated),·,·,·,·,·,5%
CCOC(=O)c1cccc(Nc2ncnc3ccc(C)cc23)c1,25µM*,?,-11%,-17%,-24%,?
COc1ccc2[nH]cc(CCNc3ncncc3-c3ccccc3C)c2c1,·,·,·,·,·,20µM*
O=C(CSc1nnc(-c2cccs2)o1)c1cccs1,-15%,17%,4%,14%,-13%,·
COc1ccc(C2=C(C)C(N3CCC(C(=O)Nc4ccc(F)cc4C)CC3)=NS2(=O)=O)cc1,·,·,·,4%[46.1 µM],-20%,-14%
COc1ccccc1CNC(=O)CSCc1cnn(-c2ccccc2)c1-n1cccc1,?,-17%,18%,?,2%,?
COc1cc(/C=C/c2nc3ccccc3c(=O)n2-c2cccc(O)c2)ccc1O,?,?,2%,1.3µM*,4%,?
CCOc1ccccc1NC(=O)CSc1nc2cc(O)ccc2c(=O)n1-c1ccc(OC)c(OC)c1,11µM*,·,1%,·,9%,?
COc1ccc(C(=O)C=CNNC(=O)c2ccc(Cl)cc2)cc1,11µM*,?,29%,5.6µM*,-28%,-9%
CSc1ccc(C(=O)c2[nH]c(=O)[nH]c2C)cc1,6.3µM*!,?,-4%[18.4 µM],-6%,6%,2%
Cc1ccc(S(=O)(=O)N2CCN(C(=O)c3ccc(N4CCCCC4)c([N+](=O)[O-])c3)CC2)cc1,?,?,5%,?,-9%,-9%
COc1ccc(NC(=O)COCc2cc(-c3cccs3)on2)cc1,·,·,·,-1%[46.1 µM],-13%,10%
COc1ccc(CCC(=O)Nc2ccc(Cl)c(S(=O)(=O)N3CCCC3)c2)cc1,5.6µM*,·,5%,·,2%,-28%
O=C(O)COCC(=O)N1CCCN(c2ccc(C(F)(F)F)cn2)CC1,10%,2%[46.1 µM],6%,0%[46.1 µM],40µM*,-12%
